Laboratory results from PubChem BioAssay (NCI).
“And” between values parts separate entries of the source, which are not always exact repeats. Identical values can stand only once. Compounds without any hit were thinned out: in the full panel of roughly 83,000, 20% have a hit.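 In brief: 96-well plates, 48 h treatment, single concentration, percent growth endpoint.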 Values without a mark were called inactive. The source made the active and inactive calls. How the source made its calls: active means growth percent below 10; inactive means the rest.

The molecules below were run on MDA-MB-468 breast (assay: NCI-60 one-dose screen, 48 h (100 = growth as untreated, 0 = no growth, -100 = all killed)). Settings: 10 µM unless noted.
With `COC(=O)N1CCN(CCNCc2ccc(NC(=O)c3ccc(C)c(C#Cc4cnc5cccnn45)c3)cc2C(F)(F)F)CC1` the growth was -8.93% (active).
With `Cn1ccnc1C(=O)/C=C/c1ccc(C(=O)Nc2ccccc2O)cc1` the growth was -3.85% (active).
With `O=C1NC(=S)S/C1=C\c1cc(Br)ccc1O` the growth was 112%.
Molecule `COc1ccc(C/C(C)=C(\c2ccc(OCCN3CCCCCC3)cc2)c2ccc(OC(=O)C3CCCCC3)cc2)cc1` has a growth of 45%.
In the case of `COc1ccc2c(CCC(c3ccccc3)c3ccccc3)c3[n+](cc2c1OC)CCc1cc2c(cc1-3)OCO2`, the growth is reported as -29.9% (active).
With `CON1C(=O)CC[C@]2(C)[C@H]3CC[C@@H]4C([C@@]5(C)CCC(=O)O5)CC[C@@]4(C)[C@]3(C)CC[C@H]2C1(C)C` (stereo not given in full) the growth was 94.4%.
In the case of `COc1ccc(Cn2cc3c(c2-c2ccc(O)cc2)CCc2cnoc2-3)cc1`, the growth is reported as -3.26% (active).
`O=c1oc2ccc(-c3ccc(F)cc3F)cc2c(=O)n1-c1ccc(Br)cc1F` gave a growth of 47.3%.
With `CCOC(=O)c1cc(-c2cccnc2)nc2c(Cl)cc(Cl)cc12` the growth was 117%.
With `COc1ccc(-c2nc(SCCC(C)C)nc(N/N=C(/C)c3ccc(N)cc3)c2C#N)cc1` the growth was 103%.
With `O=S(=O)(Oc1ccc(-c2cn3ccsc3n2)cc1)c1cccc(C(F)(F)F)c1` the growth was 92.9%.
In the case of `COc1ccc([C@H]2[C@H](O)C(=O)N2c2cc(OC)c(OC)c(OC)c2)cc1`, the growth is reported as 8.33% (active).
With `C/C(=C\C(=N\N=C(N)N)c1ccc(Cl)cc1)c1ccc(Cl)cc1` the growth was -92.9% (active).
For `Nc1nc(Br)nc2c1ncn2C1CC(O)C(CO)O1` (stereo not given), the growth was 100%.
`Cc1cc2c3ccccc3ccc2[n+]2ccccc12` was tested, and the growth was -60.6% (active).
For `O=C(/C=C/c1ccc(Cl)nc1)c1ccc(Cl)cc1Cl`, the growth was 91.5%.
With `CC1(C)CC[C@]2(C(=O)N3CCOCC3)CC[C@]3(C)C(=CC[C@@H]4[C@@]5(C)C/C(=C/c6ccncc6)C(=O)C(C)(C)[C@@H]5CC[C@]43C)[C@@H]2C1` the growth was 3.46% (active).
For `c1ccc2c(Cc3csc4ccccc34)csc2c1`, the growth was 74%.
Work on `CCN(CC)CCCNc1cc(OC)cc2cccnc12` yielded a growth of 59%.
`COc1cc2ccc(C(C)=O)cc2cc1OC` gave a growth of 106%.
`CCc1nc(N)nc(N)c1C#CC(C)c1cc(-c2ccnc(C)c2)c2oc(C)nc2c1` (stereo not given) was tested, and the growth was -20.6% (active).
For `NNC(=O)C1CC2c3ccccc3C1c1ccccc12` (stereo not given), the growth was 112%.
With `Nc1nc2c(c(-c3nc(N)nc4c3CCc3ccccc3-4)n1)CCc1ccccc1-2` the growth was 112%.
`Cc1cc(C)cc(S(=O)(=O)n2ccc(-c3ccc4c(c3)CCC(C)(C)O4)n2)c1` gave a growth of 54.6%.
In the case of `Nc1nc(-c2cccc([N+](=O)[O-])c2)c(N=Nc2ccc(Br)cc2)s1`, the growth is reported as -45.7% (active).
For `CCOc1ccc2c(S(=O)(=O)O)cccc2c1[N+](=O)[O-]`, the growth was 104% and 106%.
`CC(CN1CCN(CCOCCO)CC1)CN1c2ccccc2Sc2ccc(Cl)cc21` (stereo not given) gave a growth of 40.9%.
In the case of `Fc1ccc2nc(-c3cnn4cccnc34)sc2c1`, the growth is reported as -2.57% (active).
`Cc1cc(=O)oc2c1ccc1oc(C#N)c(C)c12` was tested, and the growth was 114%.
Molecule `COc1cc(C2=NN(C=O)C(c3cccc(Nc4ccnc5cc(C(F)(F)F)ccc45)c3)C2)cc(OC)c1OC` (stereo not given) has a growth of 42.8%.
For `C=CC(=O)Nc1cc2c(Nc3ccc(F)c(Cl)c3)ncnc2cc1C#CC(C)(C)N1CCN(C)CC1`, the growth was -61.1% (active).
For `COc1cc(Cn2ncc3ccc(NC(=O)c4cc5ccccc5oc4=N)cc32)cc(OC)c1OC`, the growth was 36.8%.
`C=CCn1c(SCC(=O)Nc2ccc(C(=O)/C=C/c3ccc(C)cc3)cc2)nnc1-c1c[nH]c2ccccc12` gave a growth of 85.3%.
For `CC(=O)OC[C@]12CC[C@@H](C(=O)CBr)[C@@H]1[C@H]1CC[C@@H]3[C@@]4(C)CCCNC(C)(C)[C@@H]4CC[C@@]3(C)[C@]1(C)CC2`, the growth was -67.7% [100 µM] (active).
Work on `COC(=O)[C@H](C)NC(=O)c1ccc(NC(=O)c2[nH]c(C)c(Cl)c2Cl)c(OCCN)c1` yielded a growth of 107%.
Work on `N#Cc1c(N)nc(Nc2nc3ccccc3[nH]2)nc1-c1ccc(Cl)cc1` yielded a growth of 111%.
`COc1ccc2c(c1)/C(=C\c1c[nH]c3ccc(OC)cc13)C(=O)N2` was tested, and the growth was -22.5% (active).
`C#Cc1cccc(Nc2ncnc3cc(OCCOC)c(OCCOC)cc23)c1` was tested, and the growth was -4.78% (active).
In the case of `CCN(Cc1ccc(Cl)c(Cl)c1)c1ccc2nc(N)nc(N)c2c1C`, the growth is reported as -84.2% (active).
`CCCCCCCCCCNCCSS(=O)(=O)O` gave a growth of 110%.
